TDP1 cell noCPT – qHTS for Inhibitors of human tyrosyl-DNA phosphodiesterase 1 (TDP1): qHTS in cells in absence of CPT. DT40 Tdp1-/- hTDP1 cells, no CPT, ATP luminescence, 48 h. 15% of 420,000 active. Potency, µM (highest dose often 46.2 µM), for inactives: top-dose activity change, negative = growth inhibition, most hits filed as inhibitors. AID 686978, 2013; further: potency means the concentration at half of the fitted maximal effect; nearly all actives have a fitted effect of over 55% in size
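Cells were dispensed at 400 per well, compounds added by pin tool, plates incubated ≥48 hr at 37 °C, then CellTiter-Glo added for 30 min at room temperature before luminescence reading. Line: DT40 Tdp1-/- complemented with hTDP1; camptothecin omitted.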
Giardia killer – Small Molecules that selectively kill Giardia lamblia: qHTS; Giardia lamblia trophozoite viability; activity change, % at 7.66 µM, hits read low; 0.15% of 340,000 active; in the data active means activity change below about -80%; inconclusive means between about -30% and that limit;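 further: parasites exposed to compound for two days anaerobically before the ATP read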
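Giardia lamblia trophozoites (100 cells/well) were incubated with compounds for 48 h at 37 deg C under anaerobic conditions. Viability was read as ATP content by one-step luminescence after 15-30 min at room temperature.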
TDP1 inh – qHTS Assay for Inhibitors of Tyrosyl-DNA Phosphodiesterase (TDP1). Tyrosyl-DNA phosphodiesterase 1 (Homo sapiens), Q9NUW8. recombinant TDP1, AlphaScreen DNA substrate cleavage. Potency, µM (doses to about 130 µM), for the others: top-dose activity change, negative = inhibition, most hits filed as inhibitors. 0.28% of 350,000 active; further: potency means the concentration at half of the fitted maximal effect; nearly all actives have a fitted effect of over 40% in size
Target sequence (Q9NUW8 whole entry, looked up): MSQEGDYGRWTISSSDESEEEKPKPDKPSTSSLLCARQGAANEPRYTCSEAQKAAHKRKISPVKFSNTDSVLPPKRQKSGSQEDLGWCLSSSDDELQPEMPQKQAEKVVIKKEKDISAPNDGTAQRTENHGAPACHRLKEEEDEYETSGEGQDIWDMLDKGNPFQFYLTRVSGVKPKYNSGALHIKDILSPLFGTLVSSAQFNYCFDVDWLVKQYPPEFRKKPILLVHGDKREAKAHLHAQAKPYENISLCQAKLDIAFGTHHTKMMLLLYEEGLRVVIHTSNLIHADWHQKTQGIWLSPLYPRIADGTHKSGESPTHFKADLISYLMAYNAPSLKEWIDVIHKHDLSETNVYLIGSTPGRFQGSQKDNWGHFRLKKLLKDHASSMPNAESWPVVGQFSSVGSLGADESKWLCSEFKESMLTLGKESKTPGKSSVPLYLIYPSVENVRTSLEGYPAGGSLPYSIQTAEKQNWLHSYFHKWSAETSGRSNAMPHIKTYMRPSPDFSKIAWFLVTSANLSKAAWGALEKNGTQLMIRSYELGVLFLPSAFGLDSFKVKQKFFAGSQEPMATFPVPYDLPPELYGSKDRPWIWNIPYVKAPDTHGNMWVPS
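Tdp1 1 nM final; 15 min RT w/ cpd; substrate 15 nM, 5 min; beads 10 ug/ml, 10 min; AlphaScreen read. Neg ctrl: no enzyme.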
ELG1 DNA repair – qHTS screen for small molecules that inhibit ELG1-dependent DNA repair in human embryonic kidney (HEK293T) cells expressing luciferase-tagged ELG1. HEK293T ELG1-luciferase reporter, luminescence, 16 h; DNA damage induced by 5-fluorouridine. Potency, µM (highest dose often 46.1 µM), inactives show top-dose activity change, negative = inhibition, usual class: inhibitors. 2.3% of 330,000 active; further: potency means the concentration at half of the fitted maximal effect; nearly all actives have a fitted effect of over 55% in size
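Reporter activity after DNA damage by 5-fluorouridine is monitored. Compound-treated cells incubate 16 hr at 37 °C, then ONE-Glo is added for 30 min before luminescence reading.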
TDP1 cell CPT – qHTS for Inhibitors of human tyrosyl-DNA phosphodiesterase 1 (TDP1): qHTS in cells in presence of CPT. chicken DT40 Tdp1-/-;hTDP1 cells + 20 nM CPT, ATP luminescence, 48 h. Potency, µM (doses to about 46.2 µM), without a hit: at the top dose activity change, negative = growth inhibition, actives largely listed as inhibitors. 12% of 420,000 active. AID 686979, 2013; further: potency means the concentration at half of the fitted maximal effect; nearly all actives have a fitted effect of over 55% in size
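Chicken DT40 Tdp1-/- cells complemented with human TDP1, 400 cells/well, exposed to compounds plus 20 nM camptothecin for at least 48 h at 37 C; viability read as ATP content by CellTiter-Glo luminescence.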
IL1B secr inh – qHTS for Inhibitors of Inflammasome Signaling: IL-1-beta AlphaLISA Primary Screen; AID 743279, 2014; THP-1 LPS/ATP IL-1B secretion, AlphaLISA, 16 h; active compounds read low; activity change, % at 57.5 µM; 4.7% of 360,000 active; in the data active means activity change below about -50%; inconclusive means mostly about -30% to -49%
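THP-1 cells pretreated 1 hr with compounds (up to 57.5 uM final), then stimulated with LPS (250 ng/mL final) plus ATP (1.25 mM final); secreted IL-1B measured by AlphaLISA after 16 hr, decreased signal indicating inhibition.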
* marks the source's active call; other numbers are inactive results; ? = inconclusive; . = not tested or not shown; [ ] = dose if it differs, or a comment. Sampled rows, rich in hits. Any-hit rate of the full collection: about 19%. Unless noted, the call rests on the fitted dose curve; in most records, active means well fitted curve in the direction sought with a large enough effect; inconclusive means small, poorly fitted or top-dose-only effect, or another doubt; inactive means no such curve, though single readings can be large; an effect the other way counts as inactive or inconclusive. On the % scale 0 is the no-effect control and ±100 the full control effect.

SMILES	TDP1 cell noCPT	Giardia killer	TDP1 inh	ELG1 DNA repair	TDP1 cell CPT	IL1B secr inh
COc1ccccc1/C=C/c1ccc2cccc(O)c2n1	?	?	.	?	?	36
CCOc1ccc(-c2n[nH]c(=S)c3ccccc23)cc1	?	7	.	-2%	23µM*	35
COc1ccc(CCNC(=O)c2ccc3c(c2)N(Cc2cccc(Cl)c2)C(=O)c2ccccc2S3=O)cc1OC (stereo not given)	?	.	5%	.	?	.
CCOC(=O)c1cc(C)sc1NC(=O)CSC1=NCCS1	-25%	-1	-4%	-19%	?	-61*
Cc1c(C)c2ccc(OCC(=O)N3CCOCC3)c(C)c2oc1=O	-16%	11	5%	-14%	-9%	-9
COc1cc(-c2nc3ccccn3c2NCC2CCCO2)ccc1O (stereo not given)	?	0	1%	0%	?	-3
OCCC1CN(Cc2cc3c(cc2Cl)OCO3)CCN1C1CCCC1 (stereo not given)	-17%	26	5%	-8%	-29%	?
CC(C)Oc1ccc(CNC(=O)Cn2c(=O)oc3ccccc32)cc1	16µM*	15	8%	-3%	?	-4
C=CCNc1n[nH]c(=S)s1	2.6µM*	.	.	.	5.2µM*	-13
O=C(COc1ccc(Cl)cc1Cl)Nc1ccc(C(=O)Nc2ccccc2C(=O)O)cc1	4%	-11	50µM*	0%	17%	23
COc1ccccc1CN1CCCC2(CCN(C(=O)c3c(C)noc3C)CC2)C1	-5%	.	.	.	6%	.
CCOc1ccc(OCCN2C(=O)c3ccccc3C2=O)cc1	3%	38	3%	8.2µM*	-4%	0
CN(C)C(=O)COc1ccc2c(-c3ccccc3)cc(=O)oc2c1	-1%	23	.	7%	0%	-2
CN1CCC(N(C)C(=O)/C=C/c2cn(-c3ccccc3)nc2-c2cccs2)CC1	23µM*	12	4%	8%	?	-91*
Cc1sc(NC(=O)C2=COCCO2)nc1-c1ccc(Cl)cc1	21µM*	2	-5%	?	?	-5
c1ccc2c(c1)SCc1c-2[nH]c2ccccc12	.	.	19%	.	.	.
CCCOc1ccc(C(=O)NCC2OCCc3ccccc32)cc1OC (stereo not given)	?	15	7%	?	0%	-17
O=C(OCc1ccccc1)/C(=C/c1cccc([N+](=O)[O-])c1)NC(=O)c1ccco1	-20%	-2	5%	?	?	-50*
CC(C)Cn1nnnc1S(=O)(=O)CCc1ccccc1	.	.	6%	.	.	.
Cc1ccc(-c2cc(-c3ccc4c(c3)NC(=O)CO4)nc3c2COc2ccc(C)cc2-3)cc1	2.1µM*	.	3%	.	?	.
Cc1nn(C)c(C)c1N1C(=O)c2cccc3c(N)ccc(c23)C1=O	-10%	-7	4%	6%	-26%	3
Cc1cccc(NC(=S)Nc2cccc(C)n2)n1	5.2µM*	1	-5%	4%	?	31
CCCCCn1c(N)c(-c2nc3ccccc3s2)c2c([N+](=O)[O-])nn(CC)c(=O)c21	?	-6	10%	2.6µM*	?	-4
CCc1ccc(NC(=O)CC(c2cc(OC)c(OC)c(OC)c2)N2Cc3ccccc3C2=O)cc1 (stereo not given)	-4%	.	6%	.	?	.
CCCCc1ccc(NC(=S)Nc2cccnc2)cc1	-18%	4	0%	1%	0%	14
SMILES	TDP1 cell noCPT	Giardia killer	TDP1 inh	ELG1 DNA repair	TDP1 cell CPT	IL1B secr inh
CCCCNC(=O)Cn1c(SCc2cccc(C)c2)nc2ccncc21	-19%	?	0%	.	-23%	.
CC(=O)C1=CCC(c2cccc(Cl)c2)N(S(=O)(=O)c2ccc(C)cc2)C1 (stereo not given)	10µM*	.	.	.	15µM*	-85*
Cc1cc(C)nc(N/N=C/c2ccccc2OCc2cccc(Br)c2)n1	18µM*	8	8%	21µM*	?	-62*
COc1ccc(NC(=O)c2cc(S(=O)(=O)NCC3COc4ccccc4O3)ccc2F)cc1 (stereo not given)	?	-7	1%	?	?	?
CCN(CC)CCC[C@H](C)Nc1ccnc2cc(Cl)ccc12	.	.	11%[21 µM]	.	.	.
O=C(NCCc1ccccc1)c1cccc(Br)n1	.	.	9%	.	.	.
CCOC(=O)c1nnsc1Nc1ccc(C)c(C)c1	?	0	5%	?	-13%	24
CN1CCN(c2cc(-c3ccccc3)nc3cc(-c4ccc(F)cc4)nn23)CC1	5.8µM*	3	3%	23µM*	4.1µM*	-96*
CN(CC(=O)Nc1ccc(Cl)c(S(=O)(=O)N2CCOCC2)c1)C(=O)c1cccs1	-25%	8	0%	-12%	?	25
Cc1nc([N+](=O)[O-])cn1CC(O)c1ccc2c(c1)OCCCO2 (stereo not given)	-4%	.	.	.	1%	.
CCOc1ccc(S(=O)(=O)N2CCN(C(=O)c3ccc(Cl)c(S(=O)(=O)N4CCOCC4)c3)CC2)cc1	?	-4	.	.	?	-13
